Results taken from PubChem BioAssay (EPA / NIEHS).
“And” between values parts separate entries of the source, which are not always exact repeats. Identical values can stand only once. More than one record can exist for a structure, and the calls need not agree. The source made the active and inactive calls. The calls were made as follows: active = hit-call score of the fitted dose curve at least 0.9, where 1 is the maximum; inactive = score below 0.9.

Key:
[1] = read-out: Tissue Factor, F3 (gene 2152); assay: BSK_CASM3C_TissueFactor: BioMAP Diversity Plus: CASM3C Assay for Tissue Factor Biomarker Activity (AID 2283052); conditions: primary human coronary artery smooth muscle cells; actives raise or lower the signal;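 also: cell surface tissue factor protein level read by ELISA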
[2] = read-out: Interferon-gamma inducible Protein 10 (IP10), CXCL10 (gene 3627); assay: BSK_hDFCGF_IP10: BioMAP Diversity Plus: hDFCGF Assay for Interferon-gamma inducible Protein 10 (IP10) Biomarker Activity (AID 2283053); conditions: primary human foreskin fibroblasts; actives raise or lower the signal
Procedure, shortened: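 Primary foreskin fibroblasts, human; 24 h compound exposure; IP-10 by ELISA; bidirectional fit vs DMSO.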

[3] = read-out: Urokinase-type plasminogen activator receptor (uPAR), PLAUR (gene 5329); assay: BSK_CASM3C_uPAR: BioMAP Diversity Plus: CASM3C Assay for Urokinase-type plasminogen activator receptor (uPAR) Biomarker Activity (AID 2283054); conditions: primary human coronary artery smooth muscle cells; actives raise or lower the signal;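 also: cell-surface uPAR protein level quantified by ELISA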
[4] = read-out: Vascular cell adhesion molecule 1 (VCAM1), VCAM1 (gene 7412); assay: BSK_CASM3C_VCAM1: BioMAP Diversity Plus: CASM3C Assay for Vascular cell adhesion molecule 1 (VCAM1) Biomarker Activity (AID 2283055); conditions: primary human coronary artery smooth muscle cells; actives raise or lower the signal;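 also: VCAM-1 protein level quantified by ELISA on the cells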
[5] = read-out: Collagen III, COL3A1 (gene 1281); assay: BSK_hDFCGF_CollagenIII: BioMAP Diversity Plus: hDFCGF Assay for Collagen III Biomarker Activity (AID 2283056); conditions: primary human foreskin fibroblasts; actives raise or lower the signal
Procedure, shortened: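 Response relative to DMSO, fitted in both directions, reflects ELISA-measured collagen III in human primary skin fibroblasts 24 h after compound addition.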

[6] = read-out: Epidermal growth factor receptor (EGFR), EGFR (gene 1956); assay: BSK_hDFCGF_EGFR: BioMAP Diversity Plus: hDFCGF Assay for Epidermal growth factor receptor (EGFR) Biomarker Activity (AID 2283057); conditions: primary human foreskin fibroblasts; actives raise or lower the signal
Procedure, shortened: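 hDFCGF system, primary human foreskin fibroblasts; compound 24 h; EGFR measured by ELISA; DMSO = negative control/baseline; bidirectional fitting.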

[7] = read-out: Interleukin-8 (IL8), CXCL8 (gene 3576); assay: BSK_hDFCGF_IL8: BioMAP Diversity Plus: hDFCGF Assay for Interleukin-8 (IL8) Biomarker Activity (AID 2283058); conditions: primary human foreskin fibroblasts; actives raise or lower the signal
Procedure, shortened: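 Fibroblast monolayers (human foreskin, hDFCGF) received test chemical for 24 h before ELISA detection of IL-8; either increases or decreases relative to DMSO count as activity.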

[8] = BSK_hDFCGF_Proliferation: Cell Proliferation Assessment in the BioMAP Diversity Plus: hDFCGF Assay (AID 2283059); conditions: primary human foreskin fibroblasts;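 also: curves fitted for both rise and fall of signal versus DMSO baseline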
Procedure, shortened: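 This proliferation readout used SRB total-protein staining of human foreskin fibroblasts […], normalized to DMSO with bidirectional curve fitting.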

[9] = read-out: Macrophage colony-stimulating factor (MCSF), CSF1 (gene 1435); assay: BSK_hDFCGF_MCSF: BioMAP Diversity Plus: hDFCGF Assay for Macrophage colony-stimulating factor (MCSF) Biomarker Activity (AID 2283060); conditions: primary human foreskin fibroblasts; actives raise or lower the signal
Procedure, shortened: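 fibroblasts (human foreskin, primary), 24 h post-dose; M-CSF by ELISA; bidirectional fit, DMSO = baseline.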

[10] = BSK_hDFCGF_SRB: Viability Assessment in the BioMAP Diversity Plus: hDFCGF Assay (AID 2283061); conditions: primary human foreskin fibroblasts;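 also: cells exposed to compound for 24 h before the read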
Procedure, shortened: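 SRB-based viability read on primary human skin fibroblasts at 24 h: TCA fixation, 0.1% dye, 560 nm. Gain or loss of signal is fitted against the DMSO negative control.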

[11] = read-out: TIMP metallopeptidase inhibitor 1 (TIMP1), TIMP1 (gene 7076); assay: BSK_hDFCGF_TIMP1: BioMAP Diversity Plus: hDFCGF Assay for TIMP metallopeptidase inhibitor 1 (TIMP1) Biomarker Activity (AID 2283062); conditions: primary human foreskin fibroblasts; actives raise or lower the signal
Procedure, shortened: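 Bidirectional curve fitting against DMSO baseline yielded this endpoint, based on ELISA detection of TIMP-1 in primary human foreskin fibroblasts exposed to compound for 24 h.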

[12] = read-out: Monokine induced gamma interferon (MIG), CXCL9 (gene 4283); assay: BSK_hDFCGF_MIG: BioMAP Diversity Plus: hDFCGF Assay for Monokine induced gamma interferon (MIG) Biomarker Activity (AID 2283063); conditions: primary human foreskin fibroblasts; actives raise or lower the signal
Procedure, shortened: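 Endpoint derived by bidirectional fitting relative to DMSO; MIG quantified via ELISA in primary human foreskin fibroblasts harvested 24 h after dosing.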

[13] = read-out: Matrix Metallopeptidase 1 (MMP1), MMP1 (gene 4312); assay: BSK_hDFCGF_MMP1: BioMAP Diversity Plus: hDFCGF Assay for Matrix Metallopeptidase 1 (MMP1) Biomarker Activity (AID 2283064); conditions: primary human foreskin fibroblasts; actives raise or lower the signal
Procedure, shortened: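 Primary human foreskin fibroblasts in the hDFCGF system were dosed with test chemical, and MMP1 was measured by ELISA 24 h later. Values come from bidirectional curve fitting against the DMSO baseline.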

[14] = read-out: Vascular cell adhesion molecule 1 (VCAM1), VCAM1 (gene 7412); assay: BSK_hDFCGF_VCAM1: BioMAP Diversity Plus: hDFCGF Assay for Vascular cell adhesion molecule 1 (VCAM1) Biomarker Activity (AID 2283065); conditions: primary human foreskin fibroblasts; actives raise or lower the signal;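 as to AC50: VCAM-1 protein level quantified by ELISA after 24 h chemical exposure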
Procedure, shortened: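 Measured after 24 h chemical treatment of primary human skin fibroblasts, VCAM-1 was detected by ELISA and concentration-response analysed in both directions versus DMSO vehicle.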

[15] = read-out: Plasminogen activator inhibitor-1 (PAI1), SERPINE1 (gene 5054); assay: BSK_hDFCGF_PAI1: BioMAP Diversity Plus: hDFCGF Assay for Plasminogen activator inhibitor-1 (PAI1) Biomarker Activity (AID 2283066); conditions: primary human foreskin fibroblasts; actives raise or lower the signal
Procedure, shortened: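 Primary dermal fibroblasts (human foreskin), hDFCGF system; compound 24 h; PAI-1 by ELISA; bidirectional fit vs DMSO control.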

[16] = read-out: Intercellular Adhesion Molecule 1 (ICAM1), ICAM1 (gene 3383); assay: BSK_KF3CT_ICAM1: BioMAP Diversity Plus: KF3CT Assay for Intercellular Adhesion Molecule 1 (ICAM1) Biomarker Activity (AID 2283067); conditions: primary human keratinocytes with fibroblasts; actives raise or lower the signal
Procedure, shortened: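 Bidirectional curve fitting against a DMSO baseline was applied to ICAM-1 ELISA signal from primary human skin co-cultures harvested 24 h after treatment, with SRB staining of parallel wells for overt cytotoxicity.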

[17] = read-out: Interferon-gamma inducible Protein 10 (IP10), CXCL10 (gene 3627); assay: BSK_KF3CT_IP10: BioMAP Diversity Plus: KF3CT Assay for Interferon-gamma inducible Protein 10 (IP10) Biomarker Activity (AID 2283068); conditions: primary human keratinocytes with fibroblasts; actives raise or lower the signal
Procedure, shortened: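 Signal is secreted/surface IP-10 by ELISA in a human primary skin co-culture of keratinocytes and foreskin fibroblasts, taken 24 h post-dosing; DMSO served as negative control.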

[18] = BSK_KF3CT_SRB: Viability Assessment in the BioMAP Diversity Plus: KF3CT Assay (AID 2283069); conditions: primary human keratinocytes with fibroblasts;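 also: total protein by sulforhodamine B staining as a cytotoxicity measure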
Procedure, shortened: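 Human primary keratinocyte plus foreskin fibroblast co-culture exposed to chemicals for 24 h. Total protein measured by 0.1% sulforhodamine B staining after 10% TCA fixation, read at 560 nm; bidirectional fitting versus DMSO baseline.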

[19] = read-out: Interleukin-1 alpha (IL1a), IL1A (gene 3552); assay: BSK_KF3CT_IL1a: BioMAP Diversity Plus: KF3CT Assay for Interleukin-1 alpha (IL1a) Biomarker Activity (AID 2283070); conditions: primary human keratinocytes with fibroblasts; actives raise or lower the signal
Procedure, shortened: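 Human keratinocyte plus foreskin fibroblast primary co-culture, sampled 24 h after chemical dosing. IL-1a measured by ELISA; responses fitted bidirectionally against DMSO baseline (negative control), so gain or loss of signal both count.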

[20] = read-out: TIMP metallopeptidase inhibitor 2 (TIMP2), TIMP2 (gene 7077); assay: BSK_KF3CT_TIMP2: BioMAP Diversity Plus: KF3CT Assay for TIMP metallopeptidase inhibitor 2 (TIMP2) Biomarker Activity (AID 2283071); conditions: primary human keratinocytes with fibroblasts; actives raise or lower the signal
Procedure, shortened: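 Cells: human keratinocytes co-cultured with foreskin fibroblasts. Treat with chemical, 24 h. Measure TIMP-2 by ELISA; fit curves bidirectionally vs DMSO baseline.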

OCCC(F)(F)C(F)(F)C(F)(F)C(F)(F)C(F)(F)C(F)(F)C(F)(F)C(F)(F)F
AC50 [1]: 30 µM (active) and 18.4 µM (active) | outcome [1]: inactive | AC50 [2]: 14.6 µM (active) and 11.2 µM (active) | outcome [2]: inactive | AC50 [3]: 42.3 µM (active) and 43.7 µM (active) | outcome [3]: inactive | AC50 [4]: 12.3 µM (active) and 23.2 µM (active) and 11.5 µM (active) | AC50 [5]: 18.3 µM (active) and 11.9 µM (active) | outcome [5]: inactive | outcome [6]: inactive | AC50 [7]: 19.2 µM (active) and 17.4 µM (active) | outcome [7]: inactive | AC50 [8]: 11.4 µM (active) and 5.06 µM (active) | outcome [8]: inactive | AC50 [9]: 13.8 µM (active) and 12.1 µM (active) | outcome [9]: inactive | AC50 [10]: 13.8 µM (active) and 15.5 µM (active) | outcome [10]: inactive | AC50 [11]: 16.3 µM (active) and 14.6 µM (active) | outcome [11]: inactive | AC50 [12]: 18 µM (active) and 17.8 µM (active) | outcome [12]: inactive | AC50 [13]: 17.9 µM (active) and 17 µM (active) | outcome [13]: inactive | AC50 [14]: 16.1 µM (active) and 12.8 µM (active) | outcome [14]: inactive | AC50 [15]: 12.8 µM (active) | outcome [15]: inactive | AC50 [16]: 23.2 µM (active) and 20 µM (active) | outcome [16]: inactive | AC50 [17]: 15.7 µM (active) | outcome [17]: inactive | AC50 [18]: 18.1 µM (active) and 14.5 µM (active) | outcome [18]: inactive | AC50 [19]: 17.3 µM (active) and 9.96 µM (active) | outcome [19]: inactive | AC50 [20]: 19.9 µM (active) and 14.6 µM (active) | outcome [20]: inactive

ClC1=C(Cl)C(Cl)(Cl)C(Cl)=C1Cl
AC50 [1]: 1.92 µM (active) | AC50 [2]: 9.62 µM (active) | AC50 [3]: 6.99 µM (active) | AC50 [4]: 5.1 µM (active) | AC50 [5]: 14 µM (active) | outcome [6]: inactive | AC50 [7]: 17 µM (active) | AC50 [8]: 4.2 µM (active) | AC50 [9]: 9.09 µM (active) | AC50 [10]: 12.8 µM (active) | AC50 [11]: 12.4 µM (active) | AC50 [12]: 13.6 µM (active) | AC50 [13]: 13.9 µM (active) | AC50 [14]: 6.75 µM (active) | AC50 [15]: 8.9 µM (active) | AC50 [16]: 9.94 µM (active) | AC50 [17]: 8.82 µM (active) | AC50 [18]: 7.42 µM (active) | AC50 [19]: 7.98 µM (active) | AC50 [20]: 11.8 µM (active)

FC(F)(I)C(F)(F)C(F)(F)C(F)(F)C(F)(F)C(F)(F)I
AC50 [1]: 23.7 µM (active) and 16.2 µM (active) and 30 µM (active) | outcome [1]: inactive | AC50 [2]: 5.72 µM (active) [middle of 5 runs] | AC50 [3]: 23.7 µM (active) [middle of 5 runs] | AC50 [4]: 19.8 µM (active) [middle of 5 runs] | AC50 [5]: 4.16 µM (active) [middle of 5 runs] | outcome [6]: inactive | AC50 [7]: 7.02 µM (active) [middle of 5 runs] | AC50 [8]: 2.06 µM (active) [middle of 5 runs] | AC50 [9]: 4.77 µM (active) [middle of 5 runs] | AC50 [10]: 5.33 µM (active) [middle of 5 runs] | AC50 [11]: 6.72 µM (active) [middle of 5 runs] | AC50 [12]: 6.07 µM (active) [middle of 5 runs] | AC50 [13]: 5.8 µM (active) [middle of 5 runs] | AC50 [14]: 3.81 µM (active) [middle of 5 runs] | AC50 [15]: 5.44 µM (active) [middle of 5 runs] | AC50 [16]: 9.2 µM (active) [middle of 5 runs] | AC50 [17]: 7.76 µM (active) [middle of 5 runs] | AC50 [18]: 8.99 µM (active) [middle of 5 runs] | AC50 [19]: 7.77 µM (active) [middle of 5 runs] | AC50 [20]: 13.2 µM (active) [middle of 5 runs]

CC(O)CO (centres undefined)
outcome [1]: inactive | outcome [2]: inactive | outcome [3]: inactive | outcome [4]: inactive | outcome [5]: inactive | outcome [6]: inactive | outcome [7]: inactive | outcome [8]: inactive | outcome [9]: inactive | outcome [10]: inactive | outcome [11]: inactive | outcome [12]: inactive | outcome [13]: inactive | outcome [14]: inactive | outcome [15]: inactive | outcome [16]: inactive | outcome [17]: inactive | outcome [18]: inactive | outcome [19]: inactive | outcome [20]: inactive
